Assay outcomes from PubChem BioAssay.
The full list was thinned out, with hits kept by preference.
IDE exosite inh – exo-site inhibitors of human insulin-degrading enzyme | P14735 | purified IDE, FL-6b probe fluorescence polarization; hits give low values | z-score at 20 µM | 6.3% of 17,000 active;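 active = z-score of -3 or lower, meaning strong loss of probe binding signal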;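 note: His-tagged human IDE residues 42-1019 made in E. coli with 30 nM FL-6b probe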
Target sequence (P14735 42-1019 limits assumed): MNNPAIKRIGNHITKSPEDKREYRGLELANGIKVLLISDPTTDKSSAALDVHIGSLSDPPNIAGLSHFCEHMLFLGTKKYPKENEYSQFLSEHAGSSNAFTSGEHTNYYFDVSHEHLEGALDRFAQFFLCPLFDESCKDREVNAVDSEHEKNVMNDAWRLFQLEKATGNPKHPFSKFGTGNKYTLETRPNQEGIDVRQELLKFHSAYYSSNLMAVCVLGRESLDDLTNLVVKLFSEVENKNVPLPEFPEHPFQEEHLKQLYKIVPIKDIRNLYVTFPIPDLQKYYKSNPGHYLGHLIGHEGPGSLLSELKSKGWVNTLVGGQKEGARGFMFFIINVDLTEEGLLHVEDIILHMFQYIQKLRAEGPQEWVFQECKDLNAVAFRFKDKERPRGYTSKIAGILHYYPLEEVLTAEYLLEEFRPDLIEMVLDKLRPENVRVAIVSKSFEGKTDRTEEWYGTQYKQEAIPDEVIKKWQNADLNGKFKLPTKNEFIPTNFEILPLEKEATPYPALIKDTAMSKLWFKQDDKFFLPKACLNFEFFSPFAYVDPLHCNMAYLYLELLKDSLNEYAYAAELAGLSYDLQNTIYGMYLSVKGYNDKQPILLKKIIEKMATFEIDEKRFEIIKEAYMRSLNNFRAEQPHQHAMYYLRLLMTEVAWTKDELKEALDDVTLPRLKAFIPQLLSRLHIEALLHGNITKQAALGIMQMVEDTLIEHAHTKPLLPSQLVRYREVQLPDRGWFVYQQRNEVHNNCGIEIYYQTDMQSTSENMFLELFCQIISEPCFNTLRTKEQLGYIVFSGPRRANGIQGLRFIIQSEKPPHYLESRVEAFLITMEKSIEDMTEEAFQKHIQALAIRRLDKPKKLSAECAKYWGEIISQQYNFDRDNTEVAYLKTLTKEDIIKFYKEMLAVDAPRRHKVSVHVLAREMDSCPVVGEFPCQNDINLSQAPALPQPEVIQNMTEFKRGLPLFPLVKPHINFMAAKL
Numbers without * were called inactive; ! = a repeat was not active.

SMILES	IDE exosite inh
OC[C@@H]1[C@H](c2ccc(/C=C/c3ccccc3)cc2)[C@H]2CN(Cc3cncnc3)CCCCN12	-4.4*
CCS(=O)(=O)N1CCCCN2[C@@H](CO)[C@H](c3ccc(C#CC(C)(C)O)cc3)[C@@H]2C1	0.893
COc1ccccc1CNC(=O)C[C@@H]1C=C[C@H](NC(=O)CC2CC2)[C@@H](CO)O1	-0.0821
CCS(=O)(=O)N(C)C[C@@H]1N[C@H](CO)[C@@H]1c1ccc(C#CC2CCCC2)cc1	4.29
O=C1CNC[C@@H]2[C@H](c3ccc(-c4ccccc4F)cc3)[C@@H](CO)N12	0.604
CS(=O)(=O)N1CC(=O)N2[C@H](CO)[C@H](c3ccc(C#CCc4ccccc4)cc3)[C@@H]2C1	0.972
COc1ccc(-c2ccccc2[C@H]2[C@@H](CO)N(C(=O)C3CC3)[C@H]2C#N)cc1	4
N#C[C@@H]1[C@@H](c2ccc(C#Cc3ccccc3F)cc2)[C@H](CO)N1C(=O)C1CCC1	1.05
CN1CCCCN2[C@H](C1)[C@H](c1ccc(C#CC3(O)CCCC3)cc1)[C@@H]2CO	2.78
COCC#Cc1ccc([C@H]2[C@H]3CN(Cc4cncnc4)CCCCN3[C@H]2CO)cc1	1.33
CC(=O)N1CCCCN2[C@@H](CO)[C@@H](c3ccc(-c4ccncc4)cc3)[C@@H]2C1	4.42
COc1cccc(C#Cc2ccc([C@@H]3[C@H](CO)N4C(=O)CN(C(=O)Cc5cccnc5)C[C@@H]34)cc2)c1	-4.12*
N#Cc1cccc(-c2ccc(C3[C@@H]4CN(C(=O)C5CCOCC5)C[C@H]3N4)cc2)c1 (stereo not given in full)	1
COc1ccc(C#Cc2ccc([C@H]3[C@@H](CO)N4C(=O)CN(C(=O)c5ccncc5)C[C@@H]34)cc2)cc1	0.672
COc1cccc(S(=O)(=O)N2CCCCN3[C@H](CO)[C@@H](c4ccc(-c5cccnc5)cc4)[C@@H]3C2)c1	-3.53*
Cc1ccccc1-c1ccc([C@@H]2[C@@H](CO)N3CCCCN(S(=O)(=O)Cc4ccccc4)C[C@H]23)cc1	0.958
OC[C@@H]1[C@H](c2ccc(/C=C/c3ccccc3)cc2)[C@@H]2CN(Cc3cccnc3)CCCCN12	-5.18*
CCCC#Cc1ccc([C@H]2[C@@H](CO)N3CCCCN(Cc4ccncc4)C[C@@H]23)cc1	0.169
CN(C)C(=O)c1ccc(-c2ccc(C3[C@@H]4CN(Cc5cccnc5)C[C@H]3N4)cc2)cc1 (stereo not given in full)	1.16
CN1C(=O)c2cc(NC(=O)Nc3ccccc3Cl)ccc2OC[C@@H]2O[C@H](CC(=O)O)CC[C@H]21	-0.651
N#Cc1cccc(-c2ccc(C3[C@@H]4CN(C(=O)Nc5ccccc5)C[C@H]3N4)cc2)c1 (stereo not given in full)	3.52
Cc1ccccc1-c1ccc(C2[C@@H]3CN(C(=O)Cc4ccncc4)C[C@H]2N3)cc1 (stereo not given in full)	-9.03*!
CCS(=O)(=O)N1CCCCN2[C@@H](CO)[C@@H](c3ccc(-c4ccccc4F)cc3)[C@@H]2C1	-6.55*
C/C=C/c1ccc([C@H]2[C@@H](CO)N(CCC)[C@@H]2CNC(=O)NC2CCCC2)cc1	1.8
CN1C(=O)c2cc(NC(=O)Nc3ccccc3Cl)ccc2OC[C@@H]2O[C@H](CC(=O)NCCCN3CCOCC3)CC[C@H]21	-1.54
SMILES	IDE exosite inh
COCC(=O)Nc1ccc2c(c1)C(=O)N(C)[C@@H]1CC[C@@H](CC(=O)NCCCN(C)C)O[C@H]1CO2	0.712
CC(C)C#Cc1ccc([C@H]2[C@H](CO)N3CCCCN(S(=O)(=O)Cc4ccccc4)C[C@@H]23)cc1	1.38
CCCNC(=O)N1C[C@@H]2[C@H](c3ccccc31)[C@H](CO)N2C(=O)CN1CCOCC1	0.286
OC[C@@H]1[C@@H](c2ccccc2)C2(CN(Cc3cc(F)ccc3F)C2)N1CC1CCCC1	0.993
O=C1CN(S(=O)(=O)c2ccccc2)C[C@@H]2[C@H](c3ccc(C#Cc4ccccc4)cc3)[C@H](CO)N12	-5.19*
COc1cccc(C#Cc2ccc([C@@H]3[C@@H](CO)N(C(=O)C4CCOCC4)[C@H]3C#N)cc2)c1	-1.05
COc1ccccc1C(=O)N1C[C@H]2[C@@H](c3ccccc31)[C@H](CO)N2C(=O)Cc1ccccc1	3.85
C/C=C/c1ccc([C@H]2[C@@H](CO)N(C(=O)CC)[C@H]2CN(C)Cc2cncnc2)cc1	-0.734
O=S(=O)(Cc1ccccc1)N1CCCCN2[C@H](C1)[C@H](c1ccc(C#Cc3ccccc3)cc1)[C@@H]2CO	5.89
O=C(c1ccc2c(c1)OCO2)N1CC(=O)N2[C@H](C1)[C@@H](c1ccc(C#CC3CCCC3)cc1)[C@@H]2CO	1.47
O=C(C1CC1)N1CC(=O)N2[C@H](CO)[C@@H](c3ccc(C#Cc4cccc(F)c4)cc3)[C@H]2C1	-3.06*
CC(C)(O)C#Cc1ccc([C@H]2[C@H]3CN(C(=O)c4cccnc4)CCCCN3[C@H]2CO)cc1	0.85
O=C(C1CCOCC1)N1[C@H](CO)[C@@H](c2ccccc2)C12CN(Cc1cccc(Cl)c1)C2	-0.593
O=C(C[C@@H]1C[C@H]2c3cc(NC(=O)Nc4ccccc4)ccc3O[C@H]2[C@H](CO)O1)NCc1ccccc1	-0.633
N#C[C@@H]1[C@@H](c2ccc(C#CC3(O)CCCC3)cc2)[C@@H](CO)N1C(=O)C1CC1	0.656
CCC(=O)N1CCCCN2[C@H](CO)[C@H](c3ccc(/C=C/c4ccccc4)cc3)[C@H]2C1	-3.11*
COc1ccccc1S(=O)(=O)N1[C@@H]2CNC[C@H]1C2c1ccc(-c2ccncc2)cc1 (stereo not given in full)	0.193
O=C(C1CCCC1)N1CC(=O)N2[C@H](CO)[C@H](c3ccc(-c4ccccc4F)cc3)[C@@H]2C1	-3.64*
COc1ccc(CN2CC3(C2)[C@H](c2ccccc2)[C@@H](CO)N3CC2CCCC2)cc1	0.0531
O=S(=O)(c1ccccc1)N1CCCCN2[C@H](CO)[C@H](c3ccc(C#Cc4ccccc4)cc3)[C@@H]2C1	3.68
O=C(c1cccc(F)c1)N1CC(=O)N2[C@H](CO)[C@@H](c3ccc(C#Cc4ccc(F)cc4)cc3)[C@@H]2C1	1.32
Cc1cccc(S(=O)(=O)N2CCCCN3[C@@H](CO)[C@H](c4ccc(-c5ccncc5)cc4)[C@@H]3C2)c1	1.62
OC[C@H]1[C@@H](c2ccc(-c3cccc(F)c3)cc2)[C@H]2CN(Cc3cncnc3)CCCCN21	1.45
CCS(=O)(=O)N1CC(=O)N2[C@H](CO)[C@@H](c3ccc(C#Cc4ccc(F)cc4)cc3)[C@H]2C1	0.789
COc1ccc(S(=O)(=O)N2CCCCN3[C@H](C2)[C@H](c2ccc(C#CC4CC4)cc2)[C@@H]3CO)cc1	1.63
SMILES	IDE exosite inh
Cn1cnc(S(=O)(=O)N2CCCCN3[C@H](C2)[C@H](c2ccc(-c4ccc(F)cc4)cc2)[C@@H]3CO)c1	2.92
CS(=O)(=O)N1CC(=O)N2[C@H](CO)[C@H](c3ccc(Br)cc3)[C@@H]2C1	-0.517
COCC(=O)N1[C@@H](C#N)[C@@H](c2ccc(C#Cc3ccccc3F)cc2)[C@@H]1CO	0.638
COc1ccc(-c2ccc([C@H]3[C@@H](CO)N4C(=O)CN(C(=O)C5CCOCC5)C[C@@H]34)cc2)cc1	0.446
O=C(NC[C@H]1[C@H](c2ccccc2)[C@@H](CO)N1Cc1cccnc1)c1ccccn1	0.143
O=C(C1CC1)N1CC(=O)N2[C@H](CO)[C@@H](c3ccc(C#CCc4ccccc4)cc3)[C@@H]2C1	0.353
CC(C)CN(C[C@H]1N[C@@H](CO)[C@@H]1c1ccc(-c2cncnc2)cc1)C(=O)C1CC1	0.773
